From ChEMBL document CHEMBL4513146, “CO-ADD screening of Karazin Kharkiv National University (Ukraine) compounds”
Results with a measured potency or affinity are listed apart.

What follows are compounds tested on Escherichia coli. Conditions: Concentration 32 ug.mL-1;; ASSAY_TEST Inhibition of Bacterial Growth; detection method Absorption (OD600); MEDIA CAMHB; plate type 384well; NBS; CORNING #3640; time 18 hr.

Point of comparison: `CCc1nnc2c(SCC(=O)Nc3c(C)cc(C)cc3C)nc3ccccc3n12`, Inhibition 3.61%. Against it:
- O=C(Cn1nc2c(Sc3cccc(F)c3)nccn2c1=O)Nc1ccc(Br)cc1 — lower, -5.66%
- Cc1ccc(NC(=O)Cn2nc3c4cc(-c5ccc(Cl)cc5)nn4ccn3c2=O)cc1F — higher, 6.51%
- CCOc1ccc(-n2ccn3c(SC(C)C(=O)Nc4ccc5c(c4)OCCO5)nnc3c2=O)cc1 (stereo not given) — lower, 0.39%
- CC(=O)c1ccc(NC(=O)Cn2nc3ccc(Sc4ccccc4)nn3c2=O)cc1 — lower, -7.82%
- COC(=O)c1ccccc1NC(=O)Cn1nc2c(Oc3cccc(OC)c3)nccn2c1=O — lower, -21.29%
- Cc1nnc2ccc(S(=O)(=O)N(Cc3cccc(F)c3)c3cccc(Cl)c3)cn12 — lower, -14.72%
- Cc1cccc(Oc2nccn3c(=O)n(CC(=O)N4CCN(c5ccc(F)cc5)CC4)nc23)c1C — lower, -6.71%
- Cc1ccc(-n2ccn3c(=O)n(Cc4ccc(Cl)cc4)nc3c2=O)cc1C — lower, -1.91%
- O=c1n(Cc2ccc(Cl)cc2)nc2ccc(-c3ccccc3)nn12 — lower, -1.49%
- CC(C)c1nnc2c(SCC(=O)Nc3ccc(Cl)cc3C(F)(F)F)nc3ccccc3n12 — lower, -15.72%
- CCCN(C)c1nccn2c(=O)n(CC(=O)Nc3ccc(OC)c(Cl)c3)nc12 — lower, -1.22%
- CC(C)c1ccc(NC(=O)Cn2nc3c(SCc4ccccc4)nccn3c2=O)cc1 — lower, -7.26%
- COc1cccc(CN(c2ccc(Cl)cc2)S(=O)(=O)c2ccc3nncn3c2)c1 — lower, -6.27%
- CCOc1ccc(NC(=O)Cn2nc3c4cc(-c5ccc(Cl)cc5)nn4ccn3c2=O)cc1 — lower, -4.33%
- Cc1ccc(-c2cc3c4nn(CC(=O)NC5CCCC5)c(=O)n4ccn3n2)cc1C — lower, -0.5%
- COc1ccccc1Cn1c(=O)c2sccc2n2c(=O)n(Cc3cccc(C)c3)nc12 — lower, 0.66%
- Cc1ccc(NC(=O)CSc2nc3ccccc3n3c(C)nnc23)c(Br)c1 — lower, -2.51%
- COc1cccc(-n2ccn3c(SCC(=O)c4ccc(F)cc4)nnc3c2=O)c1 — lower, -3.39%
- Cc1c(Cl)cccc1-n1ccn2c(=O)n(Cc3ccc(F)cc3)nc2c1=O — lower, -11.88%
- CSc1cccc(NC(=O)Cn2nc3c(SC4CCCCC4)nccn3c2=O)c1 — lower, -5.86%
- CC(C)c1ccc(NC(=O)Cn2nc3c(N4CCCC4)nccn3c2=O)cc1 — lower, -0.46%
- Cc1ccc(Sc2nccn3c(=O)n(CC(=O)N4CCN(c5ccccc5F)CC4)nc23)c(C)c1 — lower, -4.29%
- COc1ccc(-c2cc3c4nn(CC(=O)Nc5cc(OC)ccc5OC)c(=O)n4ccn3n2)cc1 — higher, 4.02%
- COc1ccc(-c2cc3c4nn(CC(=O)N5CCCc6ccccc65)c(=O)n4ccn3n2)cc1 — lower, 1.46%
- Cc1cccc(C)c1NC(=O)Cn1nc2c(N3CCSCC3)nc3ccccc3n2c1=O — lower, -7.41%
- Cc1nnc2c(SCC(=O)Nc3ccc4c(c3)OCCO4)nc3ccccc3n12 — lower, 3.38%
- COc1cccc(-n2ccn3c(SCC(=O)c4c[nH]c5ccccc45)nnc3c2=O)c1 — lower, -5.66%
- COc1ccc(NC(=O)CSc2nnc3c(=O)n(-c4ccccc4)ccn23)cc1OC — lower, -7.32%
- CCCn1c(=O)c2sccc2n2c(=O)n(CC(=O)c3cccc(OC)c3)nc12 — lower, -2.97%
- COc1ccc(CCn2c(=O)c3sccc3n3c(=O)n(Cc4ccc(F)cc4)nc23)cc1OC — lower, -0.5%
- N#CCSc1nnc2c(=O)n(-c3ccccc3)ccn12 — lower, 0.91%
- CCc1nnc2ccc(S(=O)(=O)N(Cc3ccc(OC)c(F)c3)c3ccccc3)cn12 — lower, -2.03%
- Cc1ccc(N(Cc2cccc(C)c2)S(=O)(=O)c2cccn3c(C)nnc23)cc1 — lower, -15.69%
- COc1ccc(-c2cc3c4nnc(CCC(=O)NCc5cccs5)n4ccn3n2)cc1 — higher, 4.51%
- Cc1cc(C)c(NC(=O)Cn2c(=O)c3nnc(C(C)C)n3c3ccccc32)c(C)c1 — lower, 3.04%
- Cc1ccc(NC(=O)Cn2nc3c(Oc4ccccc4)nccn3c2=O)c(Br)c1 — lower, -7.68%
- COc1ccc(OC)c(NC(=O)Cn2nc3ccc(-c4ccc(C)cc4)nn3c2=O)c1 — lower, -11.89%
- CCCCn1c(=O)c2sccc2n2c(=O)n(CC(=O)N3CCC(Cc4ccccc4)CC3)nc12 — lower, -3.89%
- CCCCc1ccc(NC(=O)CSc2nnc3c4cc(-c5ccc(C)cc5)nn4ccn23)cc1 — lower, 0.28%
